According to PubChem BioAssay AID651848 (The Scripps Research Institute Molecular Screening Center, 2012):
The list shows a part of the results. Calls of active or inactive are those of the source. Rule as the data show it: active = IC50 below about 10 µM; inactive = the rest.

Experiment: small-molecule binders of antibody PG9, dose response, biochemical, TR-FRET, HIV-1 gp120 antibody (AID 651848)
Settings: TR-FRET PG9 antibody-gp120 binding inhibition

IC50, inactive:
COc1ccc(-c2c(C)nn3c(N4CCC(C(=O)N5CCCCC5)CC4)cc(C)nc23)cc1OC > 67 µM, O=C(Oc1ccccc1)Oc1ccc2c(c1)oc(=O)c1ccccc12 25.1 µM, CC1(C)Cc2ccccc2-c2[nH]c(=S)[nH]c(=O)c21 > 67.1 µM, O=C(Nc1nnc(-c2ccccc2F)s1)c1ccccc1F > 67.1 µM, COC(=O)C1=C(C)N(Cc2ccccc2C(F)(F)F)C(=NCc2ccc(OC)cc2)NC1c1cccc(C(F)(F)F)c1 (configuration not stated) > 67 µM, Cc1cccc(Nc2nc3c(S(=O)(=O)c4ccccc4)nnn3c3ccccc23)c1C > 67 µM, S=c1[nH]c2ccccc2c2ccccc12 44.6 µM
